Data from ChEMBL document CHEMBL3988442, “University of Dundee, Small-Polar-MMV Screening Library” (2021).
About 900 (1.7%) of roughly 53,000 compounds showed an effect of 50% or more. Shown is part of a subset that was picked to be rich in strong results.

test system: Mycobacterium tuberculosis; assay: Cornell - Phenotypic assay to identify agents that inhibit growth of Mycobacterium tuberculosis; type: functional; design: scale not given: direction of the effect not stated beside the values; conditions: 10 mM as filed; unlikely as a test dose

Compared with Cn1cc(C2=NOC(C(=O)NC3(c4cccc(F)c4)CCCC3)C2)cn1 (stereo unspecified), Cn1cc(CN2CCOC3(CCCN(c4cccc(F)c4)C3)C2)cn1.O=C(O)C(F)(F)F.O=C(O)C(F)(F)F (stereo unspecified) is higher in “Percent Effect” value: -24.87% for the first, -3.324% for the second.

First: Cc1cc(C)nc(N2CCC(Cn3cc(C(N)=O)cn3)CC2)n1
Second: COc1cccc(O[C@H]2CCN(c3nc(C)cc(C)n3)CC[C@@H]2O)c1
The “Percent Effect” value of the first is lower: -23.62% for the first, 6.067% for the second.

Compared with CCOc1ncccc1CNS(=O)(=O)c1ccc2c(c1)CCC2, COc1ccnc(N2CCc3ccc(OC(F)F)cc3C2)n1 is higher in “Percent Effect” value: 13.09% for the first, 105.8% for the second.

Going from CCCn1cc(C(=O)N2CCCC(Cc3nccs3)C2)cn1 (stereo unspecified) to Cc1cnn(C2CCCN(C(=O)CCc3cnn(C)c3)C2)c1 (stereo unspecified), the “Percent Effect” value rises from -22.26% to -9.516%.

First: CCCC(NC(=O)c1occc1C)c1nnn[nH]1 (stereo unspecified)
Second: Cc1[nH]ncc1CCCNC(=O)Nc1ccccc1
The “Percent Effect” value of the first is lower: -83.42% for the first, -14.63% for the second.

Compared with COCc1nn(Cc2ccc(Cl)s2)c(=O)o1, Cc1ccc(-c2nc(CC(=O)NCC3CCOC3)cs2)o1 (stereo unspecified) is higher in “Percent Effect” value: -31.25% for the first, 19.26% for the second.

Going from CCOC(=O)CCC(=O)N1CCC(CSCc2ccco2)CC1 to CCOCC(=O)N1CCC(CSCc2ccco2)CC1, the “Percent Effect” value falls from 59.48% to 34.18%.

Compared with CC(=O)N1CCC(CSCc2ccco2)CC1, Fc1cccc(N2CCCC3(CN(Cc4ccco4)CCO3)C2)c1.O=C(O)C(F)(F)F.O=C(O)C(F)(F)F (stereo unspecified) is higher in “Percent Effect” value: 7.881% for the first, 14.41% for the second.

First: Cc1[nH]ncc1CCCNC(=O)Nc1ccc2c(c1)OC1(CCCC1)O2
Second: Cc1[nH]ncc1CCCNC(=O)Nc1ccc(F)cc1
The “Percent Effect” value of the first is higher: 72.51% for the first, -28.46% for the second.

Compared with COC(=O)N1CC2=CC(C)(C)COc3ccc(OC)c(c32)C1, COc1ccc2c3c1CN(C(C)=O)CC3=CC(C)(C)CO2 is lower in “Percent Effect” value: 31.49% for the first, 9.21% for the second.

Compared with COc1ccc2c3c1CN(C(=O)N(C)C)CC3=CC(C)(C)CO2, COc1ccc(C2CN(c3nc(C)cc(C)n3)CCN2C(C)=O)cc1 (stereo unspecified) is lower in “Percent Effect” value: 89.58% for the first, 37.66% for the second.

First: COc1ccnc(N2CCN(C(=O)N3CCOCC3)CC2)n1
Second: COc1ccnc(N2Cc3cnc(C(C)(C)C)nc3C2)n1
The “Percent Effect” value of the first is lower: -8.776% for the first, 15.27% for the second.

Going from Cc1cc(C)nc(N2CCc3ccc(OC(F)F)cc3C2)n1 to COc1ccc2c(c1)CN(c1nc(C)cc(C)n1)CC2, the “Percent Effect” value falls from 108.4% to 63.12%.

First: COc1ccc2c(c1)CN(c1cc(N3CCCC3CO)ncn1)CC2 (stereo unspecified)
Second: Cc1noc(C)c1-c1ccc(C2CCCN2C(=O)c2cnn(C)c2)nc1 (stereo unspecified)
The “Percent Effect” value of the first is higher: 24.46% for the first, 1.498% for the second.

Going from Cc1cc(C)nc(N2Cc3cnn(Cc4ccc(F)cc4)c3C2)n1 to O=C(CN1CC(c2nc(-c3ccco3)no2)C1)NCc1ccc(F)cc1.O=C(O)C(=O)O, the “Percent Effect” value rises from 1.875% to 26.13%.

Going from CN(Cc1ccc2c(c1)OCO2)C(=O)c1ccc(C2CCCNC2)cc1 (stereo unspecified) to O=C(CN(Cc1cccs1)c1ccc(F)cc1)NC1CCOCC1, the “Percent Effect” value rises from 14.52% to 47.86%.

Compared with O=S(=O)(c1ccc(-c2cnco2)cc1)N1CCCC2(CCNCC2)CC1, O=C(O)C(F)(F)F.O=C(c1ccc(F)cc1)N1C[C@@H]2CCN(c3cccnc3)C[C@@H]2C1 is higher in “Percent Effect” value: -3.285% for the first, -2.234% for the second.

Compared with Cl.O=C(CCN1CCCCC1)Nc1c2c(cc3c1CCC3)CCC2, NC(=O)c1cc2c(nc1Oc1ccccc1CN1CCCCC1)CCC2 is higher in “Percent Effect” value: -6.194% for the first, 23.43% for the second.

Going from CCOC(C)c1nc(Cn2cccn2)cs1 (stereo unspecified) to CCOC(C)c1nc(Cn2cc(C)cn2)cs1 (stereo unspecified), the “Percent Effect” value rises from 9.263% to 25.14%.

First: CCOC(C)c1nc(Cn2cc(-n3cccc3)cn2)cs1 (stereo unspecified)
Second: Cc1nc(CN2CCCN(C(=O)CC(C)n3cccc3)CC2)cs1 (stereo unspecified)
The “Percent Effect” value of the first is higher: 56.69% for the first, 7.748% for the second.

First: CC(=O)NCCNC(=O)Nc1ccc(Br)cc1C(C)C
Second: Cc1ccc(CN(CC(=O)NCC2CCOC2)c2ccc(F)cc2)o1 (stereo unspecified)
The “Percent Effect” value of the first is lower: -45.7% for the first, 104.7% for the second.

Compared with Cc1ccc(CN(CC(=O)NC2CCOCC2)c2ccc(F)cc2)o1, O=C(CN(CC(O)c1ccc(F)cc1)C1CC1)NC1CCOCC1 (stereo unspecified) is lower in “Percent Effect” value: 92.31% for the first, 2.353% for the second.

Going from O=C(NCC1CCOC1)c1csc(-c2ccc(F)cc2)n1 (stereo unspecified) to Fc1cnc(N2CC3(CCN(Cc4ccsc4)C3)C2)nc1.O=C(O)C(F)(F)F, the “Percent Effect” value rises from -10.74% to 30.35%.

Going from O=C(O)C(F)(F)F.O=C([C@H]1C[C@@H]2CCN(c3cccc(F)c3)C[C@H]2O1)N1CCCC1 to O=C(C1CCC1)N1C[C@@H]2CCN(c3cccnc3)C[C@@H]2C1.O=C(O)C(F)(F)F, the “Percent Effect” value falls from 12.3% to -17.68%.

Compared with CN(CCCc1cnn(C)c1)Cc1cc2n(n1)CCCNC2, Fc1cccc(N2C[C@H]3CCN(c4cccnc4)C[C@H]3C2)c1.O=C(O)C(F)(F)F is higher in “Percent Effect” value: 18.02% for the first, 50.35% for the second.

Going from Fc1cnc(N2CCOC3(CCN(Cc4ccsc4)CC3)C2)nc1.O=C(O)C(F)(F)F.O=C(O)C(F)(F)F to Fc1cnc(N2CCOC3(CCN(Cc4cccs4)CC3)C2)nc1.O=C(O)C(F)(F)F.O=C(O)C(F)(F)F, the “Percent Effect” value falls from 103.8% to 5.693%.

Going from Fc1cccc(N2CCCC3(CN(Cc4nccs4)CCO3)C2)c1.O=C(O)C(F)(F)F.O=C(O)C(F)(F)F (stereo unspecified) to Cc1ccc(CN2CCOC3(CCCN(c4cccc(F)c4)C3)C2)o1.O=C(O)C(F)(F)F.O=C(O)C(F)(F)F (stereo unspecified), the “Percent Effect” value rises from 39.92% to 65.05%.

First: Fc1cccc(N2CCCC3(CN(Cc4ccccn4)CCO3)C2)c1.O=C(O)C(F)(F)F.O=C(O)C(F)(F)F.O=C(O)C(F)(F)F (stereo unspecified)
Second: Fc1cccc(N2CCCC3(CN(Cc4cccnc4)CCO3)C2)c1.O=C(O)C(F)(F)F.O=C(O)C(F)(F)F.O=C(O)C(F)(F)F (stereo unspecified)
The “Percent Effect” value of the first is lower: 43.65% for the first, 54.92% for the second.
